# Assay results: PubChem BioAssay (EPA / NIEHS)
# “And” between values parts separate entries of the source, which are not always exact repeats. Equal values may be shown once. The source holds several records for some structures; these can differ, active in one and inactive in another. The source made the active and inactive calls. How the source made its calls: active means hit-call score of the fitted dose curve at least 0.9, where 1 is the maximum; inactive means score below 0.9.
# Read-out: Decorin, DCN (gene 1634)
# Assay: BSK_MyoF_Decorin: BioMAP Diversity Plus: MyoF Assay for Decorin Biomarker Activity (AID 2284265)
# Conditions: primary human lung fibroblasts
# Method in brief: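 ELISA readout of decorin, 24 h post-dosing; primary human lung fibroblast (MyoF) culture; gain-of-signal fit vs DMSO baseline.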
SMILES,outcome,AC50
FC(F)(F)C(F)(F)C(F)(F)C(F)(F)C(F)(F)CCI,inactive,–
O=C(O)C(F)(F)C(F)(F)C(F)(F)C(F)(F)C(F)(F)C(F)(F)C(F)(F)C(F)(F)C(F)(F)C(F)F,inactive,–
O=P(O)(O)OCCC(F)(F)C(F)(F)C(F)(F)C(F)(F)C(F)(F)C(F)(F)F,inactive,–
FC(F)(Br)C(F)(F)C(F)(F)C(F)(F)C(F)(F)C(F)(F)Br,inactive,–
OCC(F)(F)C(F)(F)C(F)(F)F,inactive,–
O=C(O)C(F)(F)C(F)(F)C(F)(F)C(F)(F)C(F)(F)C(F)(F)C(F)(F)C(F)(F)C(F)(F)C(F)(F)C(F)(F)C(F)(F)F,inactive,–
O=S(=O)(OCC(F)F)C(F)(F)F,inactive,–
FC(F)(F)C(F)(F)C(F)(F)CI,inactive,–
FC(F)(I)C(F)(F)C(F)(F)C(F)(F)I,–,45.8 µM (active) and 45.9 µM (active) and 54.5 µM (active)
FC(F)(F)C(F)(F)C(F)(F)C(F)(F)C(F)(F)C(F)(F)C(F)(F)I,inactive,–
OCCCC(F)(F)C(F)(F)C(F)(F)C(F)(F)C(F)(F)C(F)(F)C(F)(F)F,–,51.2 µM (active) and 52.2 µM (active)
COC(=O)CCC(F)(F)C(F)(F)C(F)(F)C(F)(F)F,inactive,–
OCC(F)(F)C(F)(F)C(F)(F)C(F)F,inactive,5.95 µM (active)
FC1CC(F)(F)C(F)(F)C1(F)F (stereo not drawn),inactive,–
O=C(O)C(F)(F)C(F)(F)C(F)(F)C(F)(F)F,inactive,–
O=S(=O)(O)C(F)(F)C(F)(F)C(F)(F)C(F)(F)C(F)(F)C(F)(F)C(F)(F)F,inactive,–
O=C(CC(=O)C(F)(F)C(F)(F)F)C(F)(F)F,inactive,–
